# Only a selection was taken, and the strongest signals are over-represented in it overall.
# Legend:
# Assay in all cases: glycan array binding signal (z-score within array); higher = stronger binding
# Conditions in all cases: glycan notation: IUPAC condensed, linker removed; mutation: R82H, R255H
# [1] = molecular target: Fuc(a1-2)Gal(b1-3)GlcNAc(b1-3)[Gal(b1-4)GlcNAc(b1-6)]Gal(b1-4)Glc
# Method in brief: (§1)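 The Consortium for Functional Glycomics database supplied 3228 glycan arrays, of which those lacking an available protein sequence were dropped. The binding signal, a within-array Z-score, was averaged across arrays of the same protein sequence and across linkers. Negative scores can be read as non-binding.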
# [2] = molecular target: Fuc(a1-2)Gal(b1-3)[Fuc(a1-4)]GlcNAc(b1-2)Man(a1-3)[Fuc(a1-2)Gal(b1-3)[Fuc(a1-4)]GlcNAc(b1-2)Man(a1-3)]Man(b1-4)GlcNAc(b1-4)GlcNAc
# Method in brief: as §1
# [3] = molecular target: Fuc(a1-2)[Gal(a1-3)]Gal(b1-3)GlcNAc(b1-2)Man(a1-3)[Fuc(a1-2)[Gal(a1-3)]Gal(b1-3)GlcNAc(b1-2)Man(a1-6)]Man(b1-4)GlcNAc(b1-4)GlcNAc
# Method in brief: as §1
# [4] = molecular target: Fuc(a1-2)[Gal(a1-3)]Gal(b1-4)GlcNAc(b1-6)GalNAc
# Method in brief: as §1
# [5] = molecular target: Fuc(a1-2)[GalNAc(a1-3)]Gal
# Method in brief: as §1
# [6] = molecular target: Fuc(a1-2)[GalNAc(a1-3)]Gal(b1-3)GalNAc(b1-3)Gal(a1-4)Gal(b1-4)Glc
# Method in brief: as §1
# [7] = molecular target: Fuc(a1-2)[GalNAc(a1-3)]Gal(b1-3)GlcNAc(b1-2)Man(a1-3)[Fuc(a1-2)[GalNAc(a1-3)]Gal(b1-3)GlcNAc(b1-2)Man(a1-6)]Man(b1-4)GlcNAc(b1-4)GlcNAc
# Method in brief: as §1
# [8] = molecular target: Fuc(a1-2)[GalNAc(a1-3)]Gal(b1-4)GlcNAc(b1-2)Man(a1-3)[Fuc(a1-2)[GalNAc(a1-3)]Gal(b1-4)GlcNAc(b1-2)Man(a1-6)]Man(b1-4)GlcNAc(b1-4)GlcNAc
# Method in brief: as §1
# [9] = molecular target: Fuc(a1-2)[GalNAc(a1-3)]Gal(b1-4)GlcNAc(b1-3)Gal(b1-4)GlcNAc
# Method in brief: as §1
# [10] = molecular target: Fuc(a1-2)[GalNAc(a1-3)]Gal(b1-4)GlcNAc(b1-3)[Fuc(a1-2)[GalNAc(a1-3)]Gal(b1-4)GlcNAc(b1-6)]GalNAc
# Method in brief: as §1
# [11] = molecular target: Fuc(a1-3)[Gal(b1-4)]GlcNAc(b1-6)GalNAc
# Method in brief: as §1
# [12] = molecular target: Fuc(a1-3)[Gal3S(b1-4)]Glc
# Method in brief: as §1
# [13] = molecular target: Fuc(a1-4)GlcNAc
# Method in brief: as §1
# [14] = molecular target: Gal(a1-3)Gal(b1-3)GlcNAc(b1-2)Man
# Method in brief: as §1
# [15] = molecular target: Gal(a1-3)[Gal(a1-4)]Gal(b1-4)GlcNAc
# Method in brief: as §1
# [16] = molecular target: Gal(a1-4)Gal(b1-4)Glc
# Method in brief: as §1
# [17] = molecular target: Gal(b1-2)Gal
# Method in brief: as §1
# [18] = molecular target: Gal(b1-3)GalNAc
# Method in brief: as §1
# [19] = molecular target: Gal(b1-3)GalNAc(b1-3)Gal(a1-4)Gal(b1-4)Glc
# Method in brief: as §1
# [20] = molecular target: Gal(b1-3)GalNAc(b1-4)Gal(b1-4)Glc
# Method in brief: as §1
# [21] = molecular target: Gal(b1-3)GlcNAc(a1-3)Gal(b1-4)GlcNAc
# Method in brief: as §1
# [22] = molecular target: Gal(b1-3)GlcNAc(b1-3)Gal(b1-4)Glc
# Method in brief: as §1
# [23] = molecular target: Gal(b1-3)GlcNAc(b1-6)GalNAc
# Method in brief: as §1
# [24] = molecular target: Gal(b1-3)[Fuc(a1-4)]GlcNAc(b1-6)GalNAc
# Method in brief: as §1
# [25] = molecular target: Gal(b1-4)GlcNAc(b1-2)Man
# Method in brief: as §1
# [26] = molecular target: Gal(b1-4)GlcNAc(b1-3)Gal(b1-4)GlcNAc(b1-2)Man(a1-3)[Gal(b1-4)GlcNAc(b1-3)Gal(b1-4)GlcNAc(b1-2)Man(a1-6)]Man(b1-4)GlcNAc(b1-4)GlcNAc
# Method in brief: as §1
# [27] = molecular target: Gal(b1-4)GlcNAc(b1-3)Gal(b1-4)GlcNAc(b1-3)Gal(b1-4)GlcNAc(b1-3)Gal(b1-4)GlcNAc(b1-3)Gal(b1-4)GlcNAc(b1-2)[Gal(b1-4)GlcNAc(b1-3)Gal(b1-4)GlcNAc(b1-3)Gal(b1-4)GlcNAc(b1-3)Gal(b1-4)GlcNAc(b1-3)Gal(b1-4)GlcNAc(b1-6)]Man(a1-6)[Gal(b1-4)GlcNAc(b1-3)Gal(b1-4)GlcNAc(b1-3)Gal(b1-4)GlcNAc(b1-3)Gal(b1-4)GlcNAc(b1-3)Gal(b1-4)GlcNAc(b1-2)Man(a1-3)]Man(b1-4)GlcNAc(b1-4)[Fuc(a1-6)]GlcNAc
# Method in brief: as §1
# [28] = molecular target: Gal(b1-4)GlcNAc(b1-3)Gal(b1-4)GlcNAc(b1-3)Gal(b1-4)GlcNAc(b1-3)Gal(b1-4)GlcNAc(b1-3)Gal(b1-4)GlcNAc(b1-3)Gal(b1-4)GlcNAc(b1-2)Man(a1-3)[Gal(b1-4)GlcNAc(b1-3)Gal(b1-4)GlcNAc(b1-3)Gal(b1-4)GlcNAc(b1-3)Gal(b1-4)GlcNAc(b1-3)Gal(b1-4)GlcNAc(b1-3)Gal(b1-4)GlcNAc(b1-2)Man(a1-6)]Man(b1-4)GlcNAc(b1-4)GlcNAc
# Method in brief: as §1
binder,measurement,setting,value
"Gal 8 (Mus musculus), Q9JL15 (protein) MGGSHHHHHHGMASMLSLNNLQNIIYNPIIPYVGTITEQLKPGSLIVIRGHVPKDSERFQVDFQLGNSLKPRADVAFHFNPHFKRSSCIVCNTLTQEKWGWEEITYDMPFRKEKSFEIVFMVLKNKFQVAVNGRHVLLYAHRISPEQIDTVGIYGKVNIHSIGFRFSSASALPHTLGDLQSMETSALGLTQINRENIQKPGKLQLSLPFEARLNASMGPGRTVVIKGEVNTNARSFNVDLVAGKTRDIALHLNPHLNVKAFVRNSFLQDAWGEEERNITCFPFSSGMYFEMIIYCDVREFKVAINGVHSLEYKHRFKDLSSIDTLSVDGDIRLLDVRSW",glycan array binding signal (z-score),[1],1.15
same,glycan array binding signal (z-score),[2],-0.083
same,glycan array binding signal (z-score),[3],4.77
same,glycan array binding signal (z-score),[4],-0.168
same,glycan array binding signal (z-score),[5],-0.248
same,glycan array binding signal (z-score),[6],-0.253
same,glycan array binding signal (z-score),[7],7.3
same,glycan array binding signal (z-score),[8],6.58
same,glycan array binding signal (z-score),[9],-0.08
same,glycan array binding signal (z-score),[10],0.117
same,glycan array binding signal (z-score),[11],-0.212
same,glycan array binding signal (z-score),[12],-0.192
same,glycan array binding signal (z-score),[13],0.01
same,glycan array binding signal (z-score),[14],-0.263
same,glycan array binding signal (z-score),[15],-0.236
same,glycan array binding signal (z-score),[16],-0.18
same,glycan array binding signal (z-score),[17],-0.193
same,glycan array binding signal (z-score),[18],-0.251
same,glycan array binding signal (z-score),[19],-0.235
same,glycan array binding signal (z-score),[20],-0.226
same,glycan array binding signal (z-score),[21],-0.269
same,glycan array binding signal (z-score),[22],-0.263
same,glycan array binding signal (z-score),[23],-0.274
same,glycan array binding signal (z-score),[24],-0.243
same,glycan array binding signal (z-score),[25],-0.197
same,glycan array binding signal (z-score),[26],0.454
same,glycan array binding signal (z-score),[27],6
same,glycan array binding signal (z-score),[28],7.05
